# Test results: PubChem BioAssay AID540351 (The Scripps Research Institute Molecular Screening Center, 2011)
# Unmarked numbers belong to inactive results. How the calls were made is not given here.
# Test system: Rolipram
# Assay: off-target receptor, channel and CYP panel, profiling panel, selectivity assay for S1P3 agonist project, biochemical, Ricerca HitProfilingScreen, CYP450 (AID 540351)
# Settings: Ricerca receptor/enzyme binding panel plus CYP450, at 30 µM, stronger effect = higher value
smiles,measurement,value
O=C(c1cc(C2CC2)on1)N(C1CCCCC1)C1CCCCC1,inhibition,18%
